The list is not random: actives were taken first. Their share in the collection is about 7.3%.
HCV inh = qHTS Assay for Inhibitors of Hepatitis C Virus (HCV) | 340,000 tested, 3.4% active | Potency, µM (series often up to 41.8 µM), actives largely listed as inhibitors | Huh7.5.1 HCVcc-Cre infection, luciferase reporter, 44 h; active means well fitted inhibition curve with a large enough effect; inconclusive means small, poorly fitted or top-dose-only effect, or another doubt; inactive means no such curve, though single readings can be large or run the other way
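Infectious HCV cell culture screen: compound-treated cells (1,000/well, pre-plated 4 h) are infected with HCVcc-Cre at roughly 0.5 moi and grown 44 h. Infection is quantified by luciferase signal after 15 min substrate incubation at room temperature.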
Vaccinia mCherry = qHTS for Stage-Specific Inhibitors of Vaccinia Orthopoxvirus: mCherry Reporter Primary qHTS. Vaccinia virus mCherry reporter infection, fluorescence. Potency, µM (top dose mostly 36.5 µM), most hits filed as inhibitors. 310,000 tested, 0.63% active. AID 720579, 2013; calls by dose curve; tested in A549 cells; further: nearly all actives have a fitted effect of over 35% in size
Vaccinia Venus = qHTS for Stage-Specific Inhibitors of Vaccinia Orthopoxvirus: Venus Reporter Primary qHTS; 330,000 tested, 0.46% active; Vaccinia virus Venus reporter expression, fluorescence; Potency, µM (top dose mostly 36.5 µM), usual class: inhibitors; calls by dose curve; tested in A549 cells; further: nearly all actives have a fitted effect of over 30% in size
FMDV antiviral = High Throughput Screening for Foot and Mouth Disease Virus Antivirals; FMDV antiviral cell-based qHTS; Potency, µM (top dose mostly 57.9 µM), usual class: inhibitors; 410,000 tested, 1.2% active; AID 1159524, 2015; calls by dose curve; tested in HEK293T cells; further: read-out not given here; nearly all actives have a fitted effect of over 45% in size
HCMV inh = qHTS Assay for inhibitors of the human cytomegalovirus (HCMV); HFF cells, HCMV-luciferase reporter, 72 h; active compounds read low; activity change, negative = inhibition, % at 57.5 µM; 410,000 tested, 4.5% active; AID 1259415, 2018; in the data active means activity change below about -60%; inconclusive means no clear call, values can overlap the other calls; inactive means above about -39%
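Screen run at 2 compound doses on HFFs infected with reporter HCMV, MOI 1 PFU/cell. Luciferase activity from cell lysates at 72 h post infection gave inhibition relative to buffer-only and Salinomycin wells.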
Each line names hits and unclear results; the compound was inactive in the other large screens.

CCC1CN(CCNC(=O)c2ccccc2-n2cccn2)Cc2cc(OC)ccc2O1 (centres undefined)	none (no result: HCV inh, HCMV inh)
CCN(C(=O)CSc1nnc(-c2cc(OC)c(OC)c(OC)c2)o1)c1ccccc1	none (no result: HCV inh)
COc1ccccc1/C(C)=N/Oc1cc(N)cc([N+](=O)[O-])c1	HCV inh inconclusive (no result: Vaccinia mCherry, Vaccinia Venus)
O=C(CCc1c[nH]c2ccccc12)NC(Cc1ccccc1)C(=O)O (centres undefined)	none
O=C(O)c1cccc(NC(=O)c2ccc(N3C(=O)c4ccc(C(=O)Nc5cccc(C(=O)O)c5)cc4C3=O)cc2)c1	none
COc1ccccc1-c1nccc(NCc2cccs2)n1	none (no result: HCV inh, Vaccinia mCherry, Vaccinia Venus, HCMV inh)
CC(=O)Nc1ccc(NC(=O)c2nc(S(=O)(=O)Cc3ccccc3)ncc2Cl)cc1	FMDV antiviral 32µM, HCMV inh -86 (no result: Vaccinia mCherry, Vaccinia Venus)
COc1ccc(CCNC(=O)c2ccc3c(c2)OCCO3)cc1	none
COc1ccc(S[C@]2(c3nc(C)no3)CC(=O)N[C@@H]2c2ccc(OC)cc2)cc1	none (no result: HCV inh, Vaccinia mCherry, Vaccinia Venus, FMDV antiviral)
O=c1c2cn[nH]c2nc(SCc2ccccc2F)n1-c1ccc(Br)cc1	HCV inh inconclusive, HCMV inh -71
CCCCn1c(SCC(=O)c2cc(OC)ccc2OC)nc2cc(S(N)(=O)=O)ccc21	none
COc1ccc(-c2c(-c3ccccc3)c(C(=O)C(=O)NCCCN(C)C)n3ccc4cc(OC)c(OC)cc4c23)cc1OC	HCV inh inconclusive, HCMV inh -96.5
O=C(Nc1cc(S(=O)(=O)Nc2ccccc2Cl)ccc1O)c1cc2c(s1)CCCC2	none (no result: Vaccinia mCherry, Vaccinia Venus)
CCNc1nc(N2CCCC2)nc(N2CCCC2)n1	HCV inh 11µM
CCSc1nnc(NC(=O)COc2ccccc2[N+](=O)[O-])s1	FMDV antiviral inconclusive, HCMV inh -87
CCOC(=O)[C@]12Cc3cc(Cl)ccc3[C@H]1N(CC(=O)OC)C(=O)c1ccccc12	Vaccinia mCherry inconclusive, Vaccinia Venus inconclusive, FMDV antiviral 10µM (no result: HCV inh, HCMV inh)
O=C(c1cccc(S(=O)(=O)N2CCCCC2)c1)N1CCc2ccccc21	HCV inh inconclusive, HCMV inh -72
Nc1cc[n+](CC(=O)c2ccc3c(c2)OCCO3)cc1	HCV inh inconclusive, FMDV antiviral inconclusive, HCMV inh -82 (no result: Vaccinia mCherry, Vaccinia Venus)
CC(=O)NC(CC(=O)N(Cc1ccccc1)c1cccc(C)c1)c1ccccc1 (centres undefined)	none (no result: HCMV inh)
Cn1ccnc1SCC(=O)Nc1cccc([N+](=O)[O-])c1	none
O=C(N/N=C/c1cc(Cl)ccc1O)c1cccnc1	HCV inh 5µM, Vaccinia mCherry inconclusive, Vaccinia Venus inconclusive, HCMV inh inconclusive
CN(CC(=O)NCCc1ccc(S(N)(=O)=O)cc1)Cc1c(F)cccc1Cl	none
O=C1NC(=O)N(c2ccc3c(c2)OCO3)C(=O)/C1=C\c1ccc(N2CCCCC2)o1	HCMV inh -66.3
CSc1n[nH]c(-c2cccs2)n1	none (no result: HCV inh, Vaccinia mCherry, Vaccinia Venus, FMDV antiviral)
COc1ccc(OC)c(-c2nc(C(=O)NC3CCN(Cc4ccccc4)CC3)cc3c2[nH]c2ccccc23)c1	HCV inh 6.31µM, FMDV antiviral inconclusive
C/C(=N/NC(=O)CNC(=O)c1ccccn1)c1ccccc1	none (no result: Vaccinia mCherry, Vaccinia Venus)
COc1cc2ccccc2cc1C(=O)Nc1nccs1	HCV inh 11µM
c1ccc(CNc2ncnc3scc(-c4cccs4)c23)nc1	HCV inh inconclusive, FMDV antiviral 16µM, HCMV inh -84 (no result: Vaccinia mCherry, Vaccinia Venus)
CCCCN(CCCC)c1ccc(C=Nc2ccc(/C=C/c3ccnc4ccccc34)cc2)cc1C	none (no result: HCV inh, FMDV antiviral, HCMV inh)
Cc1[nH]nc2nc(SCC(=O)NCCC3=CCCCC3)n(-c3ccc(Br)cc3)c(=N)c12	HCV inh inconclusive, HCMV inh -78 (no result: Vaccinia mCherry, Vaccinia Venus)
O=C1/C(=C/c2cccs2)SC(=S)N1CCC(=O)N1CCCCC1CCO (centres undefined)	Vaccinia mCherry inconclusive, HCMV inh -95.7
Cc1ccc(CNC(=O)c2nc(SCc3ccccc3C)ncc2Cl)cc1	FMDV antiviral inconclusive (no result: HCV inh)
CC(=O)N1CCN(c2ccc(NC(=O)c3ccc([N+](=O)[O-])o3)cc2Cl)CC1	HCV inh inconclusive, Vaccinia mCherry inconclusive, Vaccinia Venus inconclusive, HCMV inh -98
O=C1CCCCC1CN1CCCCC1 (centres undefined)	none (no result: HCV inh, Vaccinia mCherry, Vaccinia Venus, FMDV antiviral)
CCOC(=O)C1(CC2CC2)CCN(Cc2cn(C)c3ccccc23)CC1	HCV inh 10µM, HCMV inh inconclusive
Cc1ccc(CNc2nc(CN3CCCCC3c3cccnc3)nc3ccccc23)o1 (centres undefined)	none (no result: HCV inh, HCMV inh)
Cc1ccsc1CN1CCc2nnc(CCNC(=O)c3ccc(F)cc3)n2CC1	none (no result: HCV inh, HCMV inh)
Cc1ccc(C(=O)c2c3ccc([N+](=O)[O-])cc3[n+]([O-])n2CCC(N)=O)cc1	HCV inh 13µM, Vaccinia mCherry inconclusive, Vaccinia Venus inconclusive
Cc1cc(=O)n(Cc2ccccc2)c(O)c1C#N	none
COc1cccc(NS(=O)(=O)c2ccc3c(c2)CCN3C(C)=O)c1	HCV inh 1.6µM, Vaccinia mCherry inconclusive, HCMV inh -64
CCn1ncc(C2=NOC(C(=O)NCc3ccccc3)C2)c1C (centres undefined)	HCMV inh -60 (no result: Vaccinia mCherry, Vaccinia Venus)
CC12CCC(C)(c3nc4ccccc4nc31)C2(C)C	none
CCN(C(=O)c1cnc(N2CCN(c3ncccn3)CC2)c2ccccc12)c1cccc(Cl)c1	HCV inh inconclusive, Vaccinia mCherry inconclusive, Vaccinia Venus inconclusive, FMDV antiviral 20µM, HCMV inh -85
O=C(NCc1ccc(Cl)cc1)C1CCCN(c2ncnc3onc(-c4ccc(F)cc4)c23)C1 (centres undefined)	none (no result: HCV inh)
CN(Cc1ccc(Cl)c(Cl)c1)C(C(=O)NCc1ccccc1)c1ccc(C(F)(F)F)cc1 (centres undefined)	Vaccinia mCherry 11µM, Vaccinia Venus inconclusive, HCMV inh inconclusive (no result: HCV inh)
CC(C)CC1NC(=O)c2ccc(Cl)cc2-n2c1nc1ccc(Cl)cc1c2=O (centres undefined)	none (no result: Vaccinia mCherry, Vaccinia Venus, FMDV antiviral)
O=C(Nc1ccc(Cn2cccn2)cc1)c1ccc(COc2ccccc2Br)cc1	HCV inh 13µM, Vaccinia mCherry inconclusive, Vaccinia Venus inconclusive, FMDV antiviral 14µM, HCMV inh -83
O=C(CN1C(=O)COc2ccc(S(=O)(=O)N3CCCCCC3)cc21)N1CCN(c2ccc(F)cc2)CC1	none (no result: HCV inh)
COc1ccc(-c2csc(=NCCO)n2-c2ccccc2)cc1	HCV inh inconclusive, FMDV antiviral 18µM, HCMV inh inconclusive
COC(=O)C1=CN(c2ccccc2OC)C(N)=C(C#N)C1c1cccc([N+](=O)[O-])c1 (centres undefined)	Vaccinia mCherry inconclusive, HCMV inh inconclusive (no result: HCV inh)
COCCNC(=O)CN1C(=O)c2cccnc2Oc2ccc(Cl)cc21	HCMV inh active (no result: HCV inh)
COc1cc(CN(C(=O)COc2ccc(C)c(C)c2)c2ccccn2)cc(OC)c1OC	FMDV antiviral inconclusive (no result: HCV inh)
O=c1[nH][nH]c2c1[C@H](c1ccc(Cl)cc1)O[C@H](C1CCCCC1)C2	none (no result: HCV inh)
N#Cc1ccc(NC(=O)COC(=O)C2Cc3ccccc3CN2C(=O)c2ccccc2)cc1 (centres undefined)	HCV inh 10µM
Cc1ccc(NC(=O)c2ccc(NCc3ccc(F)cc3)nc2)cc1	HCMV inh -105

Compound activity from PubChem.
